Data from PubChem BioAssay (NCATS).
Inconclusive results are not listed. Active and inactive are the calls of the source. Calls follow the shape of the dose curve; as a rule, active = well fitted cell-killing curve with a large enough effect; inconclusive = small, poorly fitted or top-dose-only effect, or effect the other way; inactive = flat fitted curve, though single readings scatter. *1 amine or outer side, *2 acyl side, *3 side chain or, on linkers, in order; H or OH if unused. Where a SMILES comes first, the peptide text is derived from it. Bridges are numbered along the chain shown (N, C = ends). [ ]: non-standard residue; d: D form. The star is where a group is joined. ξ: configuration not given here. X10 = NC1=NCCC(C(N[*:1])C(=O)[*:2])N1; ΔAla(3-NHCONH2) = NC(=O)NC=C(N)C(=O)O; ξβ3hOrn = NCCCC(N)CC(=O)*; Dap = NC[CH](N)C(=O)O

These compounds were tested on CASKI (assay: Primary qHTS to identify gynecologic anti-cancer compounds using libraries of approved drugs and bioactive compounds (AID 1345084; also: nearly all actives have a fitted effect of over 55% in size)). Details: Gynecologic cancer cell panel viability, ATPlite luminescence, 48 h; series mostly up to 57.5 µM; activity change, negative = cytotoxicity: at the top concentration.
Outline: (§1)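 Cell viability after 48 h drug treatment, ATPlite luminescence readout; five doses.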
% is scaled to controls: 0 for no effect and ±100 for the full control effect.

Row | Compound | activity change, negative = cytotoxicity
1 | CC(C(=O)O)c1ccc(/C=C2\CCCCC2=O)cc1 (centres undefined) | 1.12% (inactive)
2 | O=C(CO)[C@@H](O)[C@H](O)[C@@H](O)CO | 1.95% (inactive)
3 | CC(=O)N(CC(O)CO)c1c(I)c(C(=O)NCCO)c(I)c(C(=O)NCC(O)CO)c1I (centres undefined) | 0.0386% (inactive)
4 | O=C(O)[C@H](O)[C@@H](O)[C@H](O[C@@H]1O[C@H](CO)[C@H](O)[C@H](O)[C@H]1O)[C@H](O)CO | -0.257% (inactive)
5 | CCCCC(O)/C=C(C)/C=C/C=C/C(=O)N1CCCC1=O (centres undefined) | -1.09% (inactive)
6 | Cc1ncc([N+](=O)[O-])n1C | 7.26% (inactive)
7 | CCCN(CCC)C(=O)C(CCC(=O)OCCCN1CCN(CCOC(=O)Cc2c(C)n(C(=O)c3ccc(Cl)cc3)c3ccc(OC)cc23)CC1)NC(=O)c1ccccc1 (centres undefined) | -4.7% (inactive)
8 | COC(=O)c1c(Cl)c(Cl)c(C(=O)OC)c(Cl)c1Cl | 16.2% [at 116 µM] (inactive)
9 | NCCCC(N)CC(=O)NCC1NC(=O)C(CO)NC(=O)C(N)CNC(=O)C(C2CCN=C(N)N2)NC(=O)C(=CNC(N)=O)NC1=O (stereo not drawn) (H-[Dap]S[Dap](ξβ3hOrn)[ΔAla(3-NHCONH2)][X10]; lactam 1-C; configuration not given here) | 9.08% [at 0.462 µM] (inactive)
10 | CC(NN)c1ccccc1 (centres undefined) | -5.28% [at 25.3 µM] (inactive)
11 | c1ccc2occc2c1 | 1.71% [at 116 µM] (inactive)
12 | CCCCCOc1ccc(C2SC(=O)NC2=O)cc1OCC (centres undefined) | 10.4% (inactive)
13 | CCCc1c2oc(C(=O)O)cc(=O)c2cc2c(=O)cc(C(=O)O)n(CC)c12 | 5.21% (inactive)
14 | COc1ccc2c(c1)CCCC2=O | 4.2% (inactive)
15 | Cc1ccc(O)cc1 | -5.94% (inactive)
16 | CC(CCc1ccc2c(c1)OCO2)NN (centres undefined) | 3.27% (inactive)
17 | Cc1cc(=O)oc2cc(O[C@@H]3SC[C@@H](O)[C@H](O)[C@H]3O)ccc12 | -10.8% (inactive)

Each compound was assayed on Es-2 in the same assay as above. Details: Gynecologic cancer cell panel viability, ATPlite luminescence, 48 h; series mostly up to 57.5 µM; activity change, negative = cytotoxicity: at the top concentration.
Outline: as §1

Row | Compound | activity change, negative = cytotoxicity
18 | CC(=O)Nc1ccc(S(=O)(=O)Nc2cc(C)on2)cc1 | 6.46% (inactive)
19 | CCCCN(CCN(CCCC)C(=O)N1CCOCC1)C(=O)N1CCOCC1 | 1.27% (inactive)
20 | C[C@H]1C[C@H](O)c2ccsc2S1(=O)=O | 11.9% (inactive)
21 | NC(=O)NS(=O)(=O)c1ccc(Cl)cc1 | -1.68% (inactive)
22 | Cn1c(=O)c2c(ncn2CC(=O)O)n(C)c1=O | 1.58% (inactive)
23 | C[C@H]1NCc2cc(-c3ccc4c(=O)c(C(=O)O)cn(C5CC5)c4c3OC(F)F)ccc21 | 3.65% [at 25.3 µM] (inactive)
24 | Cc1nc(C2CCCCC2)c(-c2ccc(S(N)(=O)=O)c(F)c2)o1 | 0.0266% (inactive)
25 | O=c1[nH]c(=O)n([C@H]2O[C@H](CO)[C@@H](O)[C@@H]2O)cc1/C=C\Br | 7.19% (inactive)
26 | COc1ccccc1OCC1CNC(=O)O1 (centres undefined) | -4.04% (inactive)
27 | Nc1ccc([N+](=O)[O-])c(C(F)(F)F)c1 | 3.51% (inactive)
28 | N#CSCC(=O)O | -12.4% (inactive)
29 | CCCCN(CCCC)C(C(N)=O)c1ccc(OC)cc1 (centres undefined) | -2.14% (inactive)
30 | O=C(CCCl)NCCc1ccccc1 | 11.8% (inactive)
31 | O=[N+]([O-])c1ccc(-c2nc(-c3ccc(F)cc3)c(-c3ccncc3)[nH]2)cc1 | -18.9% (inactive)
32 | CCC(C(=O)NC(=O)NC(C)=O)c1ccccc1 (centres undefined) | 6.82% (inactive)
33 | CCCC(=O)OCOC(=O)C1=C(C)NC(C)=C(C(=O)OC)C1c1cccc(Cl)c1Cl (centres undefined) | -1.1% (inactive)
34 | Cc1ccccc1C(=O)N1CC/C(=N\OS(=O)(=O)O)c2ccc(Cl)cc21 | 0.295% (inactive)
35 | CC(NC(CCc1ccccc1)C(=O)O)C(=O)N1C(=O)N(C)CC1C(=O)O (centres undefined) | 1.96% (inactive)
36 | C1=CC2C3C=CC(C3)C2C1 (centres undefined) | -0.122% [at 116 µM] (inactive)

Row | Compound | activity change, negative = cytotoxicity
37 | CC1CCCCN1CCCOC(=O)c1ccc(OC2CCCCC2)cc1 (centres undefined) | 4.55% (inactive)
38 | CC(C(=O)O)c1ccc(/C=C2\CCCCC2=O)cc1 (centres undefined) | -1.05% (inactive)
39 | O=C(CO)[C@@H](O)[C@H](O)[C@@H](O)CO | 3.88% (inactive)
40 | CC(=O)N(CC(O)CO)c1c(I)c(C(=O)NCCO)c(I)c(C(=O)NCC(O)CO)c1I (centres undefined) | -5.31% (inactive)
41 | O=C(O)[C@H](O)[C@@H](O)[C@H](O[C@@H]1O[C@H](CO)[C@H](O)[C@H](O)[C@H]1O)[C@H](O)CO | 0.538% (inactive)
42 | CCCCC(O)/C=C(C)/C=C/C=C/C(=O)N1CCCC1=O (centres undefined) | 3.48% (inactive)
43 | Cc1ncc([N+](=O)[O-])n1C | 15.5% (inactive)
44 | CCCN(CCC)C(=O)C(CCC(=O)OCCCN1CCN(CCOC(=O)Cc2c(C)n(C(=O)c3ccc(Cl)cc3)c3ccc(OC)cc23)CC1)NC(=O)c1ccccc1 (centres undefined) | -2.55% (inactive)
45 | COC(=O)c1c(Cl)c(Cl)c(C(=O)OC)c(Cl)c1Cl | -2.01% [at 116 µM] (inactive)
46 | NCCCC(N)CC(=O)NCC1NC(=O)C(CO)NC(=O)C(N)CNC(=O)C(C2CCN=C(N)N2)NC(=O)C(=CNC(N)=O)NC1=O (stereo not drawn) (H-[Dap]S[Dap](ξβ3hOrn)[ΔAla(3-NHCONH2)][X10]; lactam 1-C; configuration not given here) | -0.941% [at 0.462 µM] (inactive)
47 | CC(NN)c1ccccc1 (centres undefined) | 1.47% [at 25.3 µM] (inactive)
48 | c1ccc2occc2c1 | -5.82% [at 116 µM] (inactive)
49 | CCCCCOc1ccc(C2SC(=O)NC2=O)cc1OCC (centres undefined) | -3.37% (inactive)
50 | CCCc1c2oc(C(=O)O)cc(=O)c2cc2c(=O)cc(C(=O)O)n(CC)c12 | 4.86% (inactive)
51 | COc1ccc2c(c1)CCCC2=O | -1.94% (inactive)
52 | Cc1ccc(O)cc1 | 10.9% (inactive)
53 | CC(CCc1ccc2c(c1)OCO2)NN (centres undefined) | -1.11% (inactive)
54 | Cc1cc(=O)oc2cc(O[C@@H]3SC[C@@H](O)[C@H](O)[C@H]3O)ccc12 | 3.88% (inactive)
